These results are taken from PubChem BioAssay AID504465 (National Center for Advancing Translational Sciences (NCATS), 2011).

Among all 2,100 compounds or so, about 210 (10%) were called active. About 53% were inconclusive and are not listed. The call rests on the fitted dose curve; in most records, active means well fitted inhibition curve with a large enough effect; inconclusive means small, poorly fitted or top-dose-only effect, or effect the other way; inactive means no such curve, though single readings can be large or run the other way. Some of the results follow. Where a call stands in place of a potency, no number is given.
Potency means the concentration at half of the fitted maximal effect.

The assay in a line: IN Cell qHTS Assay for Inhibitors of the mTORC1 Signaling Pathway in MEF (Tsc2-/-, p53-/-) Cells: Sytravon. Further: nearly all actives have a fitted effect of over 60% in size. The conditions noted are these: phospho-rpS6 immunofluorescence, 24 h; series mostly up to 38.3 µM. Put shortly:
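Tsc2-/-, p53-/- MEFs (empty-vector) treated with compound 24 h at 37 degree Celsius, then fixed and stained for phospho-rpS6 Ser235/236 (Alexa-488) plus Hoechst. Reported as % positive cells, thresholds set against 7.5 nM rapamycin and DMSO wells.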
In general terms: qHTS replaces the single test concentration by a dilution series.
Turning to `O=C(Nc1ccc(F)c(F)c1)c1cc(S(=O)(=O)N2CCc3ccccc32)ccc1F`, the Potency entry is “inactive”.
Take `Cc1cc(-c2ccc(S(=O)(=O)Nc3cc(Cl)ccc3C)s2)on1`: the Potency result was “inactive”.
The same measure for `Cc1ccc(OCC(=O)NCC2(N3CCN(C)CC3)CCCCC2)cc1C`: “inactive”.
Take `CCN1C(=O)C(O)(c2c(C)[nH]c3ccccc23)c2ccccc21` (centres undefined): the Potency result was “inactive”.
As for `CCc1ccc(NS(=O)(=O)c2ccc3[nH]c4c(c3c2)CCCCCC4)cc1`, the Potency result is “inactive”.
Regarding `COC(=O)CN1C(=O)C(O)(CC(=O)c2ccc(F)cc2)c2ccccc21` (centres undefined), the Potency entry is “inactive”.
With `CCC1=Nc2cc(C(=O)NCc3ccccc3Cl)ccc2Sc2ccc(C)cc21`, the Potency entry was “inactive”.
For the compound `COc1ccc(C(=O)Nc2cccc(-c3cn4ccsc4n3)c2)cc1OC`, the Potency entry was “inactive”.
Regarding `COc1cc(NC(=O)Cn2nc(C(F)(F)F)c3c2CCCC3)c(OC)cc1Cl`, the Potency entry was “inactive”.
`Cc1ccc(CN2CCC(CNC(=O)Nc3ccc(Cl)cc3)C2)cc1` (centres undefined): the Potency result was “inactive”.
`Cc1cc(C)c(NC(=O)c2cc(S(=O)(=O)NCCC3=CCCCC3)ccc2F)c(C)c1`: the Potency result is “inactive”.
The entry for `CN(C)C(=O)c1c(NC(=O)c2ccccc2F)sc2c1CCCC2` is “inactive”; for `CCCN1CCN(CCCNC(=O)c2ccc3c(c2)sc2nc(-c4ccc(OCC)cc4)cn23)CC1` it is 1.85 µM (active); for `CCCN1CCN(CCCNC(=O)c2cc3c(s2)-c2c(C)cccc2OC3)CC1` it is 18.5 µM (active).
On to `CCn1cc2nc(SCC(=O)Nc3cccc(Cl)c3C)n(Cc3ccc(Cl)cc3)c(=O)c2n1`, for which the Potency result was “inactive”.
As for `COc1ccc(CNC(=O)c2cc(-c3ccc(Br)s3)nc3ccccc23)c(OC)c1`, the Potency result was “inactive”.
The same measure for `Cc1ccccc1C(=O)Nc1cccc(OCc2cc(=O)n3cccc(C)c3n2)c1`: “inactive”; for `COc1ccc(C)cc1NC(=O)c1cc(S(=O)(=O)N2CCN(c3cccc(C)c3C)CC2)ccc1F`: “inactive”.
The same measure for `COc1ccc(-n2nnnc2C2CCN(S(=O)(=O)c3cc(Cl)ccc3OC)CC2)cc1`: “inactive”; for `CCCCOc1cccc(C2c3c(-c4cc(C)ccc4O)n[nH]c3C(=O)N2CCOC)c1` (centres undefined): “inactive”.
The same measure for `Cc1cc(N2CCN(C)CC2)nc2ccc(NC(=O)c3ccc(C(C)(C)C)cc3)cc12`: 1.85 µM (active); for `Cc1cncn1CCc1nc2c3ccccc3nc(SCC(=O)Nc3ccccc3F)n2n1`: “inactive”.
On to `CCCC(=O)Nc1cccc(-c2cn3c(C)csc3n2)c1`, for which the Potency result was “inactive”.
Turning to `COc1ccc(-c2nnc(SCc3cc(=O)c4cc(C)cc(C)c4[nH]3)n2C)cc1`, the Potency is 18.5 µM (active).
With `COc1ccccc1CCNC(=O)C(=O)NCC(c1cccnc1)N1CCN(c2ccccc2)CC1` (centres undefined), the Potency result is “inactive”.
The same measure for `CC1=C(C(=O)OCC2CCCCC2)C(c2ccc(Cl)cc2)CC(=O)N1` (centres undefined): “inactive”; for `CCOC(=O)c1c(-c2ccccc2)oc2ccc(N(C(C)=O)S(=O)(=O)c3ccc(CC)cc3)cc12`: “inactive”.
The entry for `COc1cccc(OCc2nc3ccccc3n2CCOc2ccc(C)cc2)c1` is “inactive”.
Regarding `CCOc1ccc(-c2cc(NC(=O)c3ccc(C)cc3)c(C(=O)OC)s2)cc1`, the Potency result is “inactive”.
For the compound `COc1ccc(Cn2c(C(=O)O)c(CNC3CCCCCC3)c3ccc(OC)cc32)cc1`, the Potency entry is “inactive”.
Consider `CCCCc1ccc(NC(=O)c2ccc3c(c2)CCN3S(=O)(=O)c2ccccc2)cc1`, for which the Potency entry was “inactive”.
The figure for `COc1ccc(C2C(C(=O)Nc3ccccc3)=C(C)Nc3nc(-c4ccc(Cl)cc4)nn32)cc1` (centres undefined) is 13.1 µM (active).
As for `Cc1cc(C)cc(OCC(=O)Nc2ccc(-c3nc4ncccc4o3)cc2C)c1`, the Potency result was “inactive”.
`CN1CCc2c(sc(NC(=O)CSc3ccc(F)cc3)c2-c2nc3ccccc3s2)C1`: the Potency entry is “inactive”.
With `Cc1ccccc1Nc1c(-c2c[nH]c3ccccc23)nc2cccc(C)n12`, the Potency entry is “inactive”.
Regarding `Cc1ccc2occ(CC(=O)N(Cc3ccc(Cl)cc3)Cc3ccco3)c2c1`, the Potency result was “inactive”.
Regarding `COc1ccccc1N1CCN(S(=O)(=O)c2ccc(-n3cnnn3)cc2)CC1`, the Potency result is “inactive”.
Turning to `Cc1ccc(NC(=O)c2cc(S(=O)(=O)NCCC3=CCCCC3)ccc2F)cc1F`, the Potency result is “inactive”.
The entry for `O=C1CC(c2ccccc2)Cc2[nH]c(=O)c(-c3nc(-c4cccc(Cl)c4)cs3)cc21` (centres undefined) is “inactive”.
For `O=C(Cn1cc(SCc2cccc(C(F)(F)F)c2)c2ccccc21)N1CCCCCC1`, the Potency result is “inactive”.
For `CCOC(=O)N1CCc2c(sc3c2C(=O)NC(c2cc(OC)c(OC)c(OC)c2)N3)C1` (centres undefined), the Potency entry is “inactive”.
The entry for `CC(C)C(=O)OC1=CN(Cc2ccccc2)S(=O)(=O)c2ccccc21` is “inactive”; for `CCC1CN(C(=O)NCc2cccc(OC)c2)c2cc(Cl)ccc2O1` (centres undefined) it is “inactive”.
As to `COc1ccc(CNCCC(c2ccc(C)cc2)c2ccco2)cc1` (centres undefined), the Potency entry is “inactive”.
Take `CCOc1cc(C2c3c(-c4ccc(Br)cc4)n[nH]c3C(=O)N2c2ccc(Cl)cc2)ccc1O` (centres undefined): the Potency entry was “inactive”.
Take `CC(=O)c1cccc(NS(=O)(=O)c2ccc3[nH]c4c(c3c2)CCCCC4)c1`: the Potency entry was “inactive”.
As to `CC(=O)Nc1c(C(=O)Nc2ccccc2F)oc2ccccc12`, the Potency result was “inactive”.
Take `CCCCN1C(=O)C(O)(c2c(C)[nH]c3ccccc23)c2ccccc21` (centres undefined): the Potency result was “inactive”.
As for `CCC(C)S(=O)(=O)c1oc(-c2ccc(F)cc2)nc1S(=O)(=O)c1ccc(F)cc1` (centres undefined), the Potency was 1.04 µM (active).
Consider `Cc1cccc(NC(=O)c2nc(S(C)(=O)=O)ncc2Cl)c1`, for which the Potency is 2.61 µM (active).
Take `COc1ccc(Cl)cc1NC(=O)c1c(NCc2cccs2)sc2c1CCC(C)C2` (centres undefined): the Potency result is “inactive”.
The same measure for `COC(=O)c1c(-c2ccc(Cl)cc2)noc1N1CCN(c2cccc(C(F)(F)F)c2)CC1`: “inactive”; for `Cc1cc(C)c2c(=O)c3c(oc2c1)C(=O)N(Cc1ccc(F)cc1)C3c1cccc(O)c1` (centres undefined): “inactive”.
Turning to `COc1ccccc1N1CCN(CC(O)COc2ccc(C)cc2C(C)(C)C)CC1` (centres undefined), the Potency entry was “inactive”.
The same measure for `Cc1nnc(SCC(=O)NCc2ccccc2F)c2nn(-c3ccc(Cl)cc3)c(C)c12`: “inactive”; for `O=C(CCS(=O)(=O)c1nc(-c2cccs2)cc(C(F)(F)F)n1)Nc1cc(Br)ccc1O`: 7.36 µM (active).
The entry for `COc1ccccc1NC(=O)CSc1nnc2c(n1)[nH]c1ccccc12` is “inactive”.
The entry for `Cc1ccc(CNc2nc3c(c(=O)n(C)c(=O)n3C)n2Cc2ccc(Cl)cc2)cc1` is “inactive”.
Regarding `Cc1ccc(NC(=O)c2cc(S(=O)(=O)N3CCCCCC3)ccc2F)cc1F`, the Potency entry is “inactive”.
The same measure for `CCOc1ccc(-c2oc3ccccc3c(=O)c2O)cc1OCC`: “inactive”; for `Cc1ccc(S(=O)(=O)c2nnn3c2nc(NCc2cccs2)c2sccc23)cc1`: “inactive”.
For the compound `Cc1nn(CCCC(=O)NCCc2ccc(Cl)cc2)c(=O)c2c1sc1ccccc12`, the Potency is 11.7 µM (active).
As for `Cc1cccc(NC(=O)c2oc3ccc(S(=O)(=O)N4CCC5(CC4)OCCO5)cc3c2C)c1C`, the Potency entry was “inactive”.
With `O=c1c2ccccc2n(Cc2c(F)cccc2Cl)c(=O)n1Cc1ccccc1`, the Potency entry is “inactive”.
Consider `COc1ccc(Oc2nc3c(C)cccn3c(=O)c2/C=C(\C#N)c2nc3ccccc3[nH]2)cc1`, for which the Potency entry was “inactive”.
On to `CC1CCn2c(nc3cc(C(=O)NCc4ccccc4)ccc32)C1` (centres undefined), for which the Potency entry was “inactive”.
`CSc1ccc(CCNS(=O)(=O)c2cc(-c3cc(C)no3)ccc2C)cc1`: the Potency result was “inactive”.
`C#CCOc1c(Br)cc(C2C(C(=O)OC)=C(C)NC3=C2C(=O)c2ccccc23)cc1OCC` (centres undefined): the Potency result is “inactive”.
With `COc1ccc(C)cc1NC(=O)c1cc(S(=O)(=O)NC2CCCCCC2)ccc1F`, the Potency result is “inactive”.
Consider `Cc1ccc(OCC(=O)Nc2nnc(SCc3cc(=O)n4cc(C)ccc4n3)s2)cc1`, for which the Potency result is “inactive”.
Take `COc1cc2c(cc1OC)n(CC(=O)Nc1ccc(C)cc1C)c(=O)n1nc(-c3ccccc3)nc21`: the Potency entry is “inactive”.
The same measure for `CCN(CC)c1nc2ccccc2nc1C(=O)Nc1ccc(C(C)=O)cc1`: “inactive”; for `CCOC(=O)c1cccc(NC(=O)c2cc3sccc3n2Cc2ccc(Cl)cc2)c1`: “inactive”.
Take `O=S(=O)(c1ccc(Cl)cc1)c1nc(-c2ccco2)oc1SCc1ccccc1F`: the Potency result is “inactive”.
For `Cc1ccc(NCc2cc3cc4c(cc3n(CC(=O)Nc3ccc(C)cc3)c2=O)OCCO4)cc1`, the Potency is 4.65 µM (active).
As to `Cc1ccc2nc3c(cc(C(=O)NC4CCCCC4)c(=N)n3C(C)C)c(=O)n2c1`, the Potency result is “inactive”.
The same measure for `CCCCN(CC)CCCNC(=O)c1ccc2c(c1)N(Cc1ccc(C)cc1)C(=O)c1ccccc1S2`: “inactive”; for `Cc1cccc(CS(=O)(=O)c2ncc(Cl)c(C(=O)NCc3ccccc3)n2)c1`: 18.5 µM (active).
In the case of `COc1ccc(-c2n[nH]c3c2C(c2ccc(O)cc2)N(c2ccc(Br)cc2)C3=O)cc1` (centres undefined), the Potency was 11.7 µM (active).
Regarding `Cc1ccc(OCC(=O)NCC2(N3CCN(C)CC3)CCCCC2)cc1`, the Potency entry is “inactive”.
The same measure for `Cc1ccc2[nH]c(=O)c3cc(C(=O)NCCCN4CCC(C)CC4)sc3c2c1`: 5.85 µM (active); for `Cc1ccc(CSc2oc(-c3ccco3)nc2S(=O)(=O)c2ccc(Cl)cc2)cc1`: “inactive”.
The same measure for `CC1C(=O)N2CCCc3cc(S(=O)(=O)Nc4ccc(Br)cc4F)cc1c32` (centres undefined): 14.7 µM (active).
Consider `Cc1cccc(NC(c2ccccc2C)c2ccc3ccc(C)nc3c2O)n1` (centres undefined), for which the Potency entry is “inactive”.
As to `CCCCCn1c(-c2cccc(C)c2)nc2ccccc21`, the Potency entry was “inactive”.
Turning to `O=C1c2[nH]nc(-c3ccccc3O)c2C(c2ccc(Cl)cc2)N1CCc1ccccc1` (centres undefined), the Potency result was “inactive”.
Take `COc1ccc(CNC(=O)C2CCN(S(=O)(=O)c3ccc(C)cc3)CC2)cc1`: the Potency result is “inactive”.
Take `CCOc1cccc(NC(=O)C2CC(=O)N(CC)C(=Nc3ccc(F)cc3)S2)c1` (centres undefined): the Potency result is “inactive”.
Consider `CCOC(=O)Cn1c(=O)n(-c2ccccc2OC)c2nc(-c3ccccc3F)nc(C(N)=O)c21`, for which the Potency result is “inactive”.
The entry for `Cc1ccc(C)c(CN2CCC(CNC(=O)c3cc4ccc5cccnc5c4[nH]3)CC2)c1` is “inactive”; for `Cc1ccc(NC(=O)c2c(C)oc3ccc(O)c(CN4CCCCC4)c23)c(C)c1` it is “inactive”.
The same measure for `CCCS(=O)(=O)c1c(S(=O)(=O)CCC)c2cc(C(C)(C)C)ccn2c1C(=O)c1ccc(OC)c(OC)c1`: 0.147 µM (active); for `Cc1cn2c(=O)cc(COC(=O)c3ccc(NC(=O)COc4ccccc4C)cc3)nc2s1`: “inactive”; for `CC(C)c1ccc(S(=O)(=O)Nc2ccc3oc4c(c3c2)C(=O)CC(C)(C)C4)cc1`: “inactive”.
Regarding `CCOc1ccc(-n2nc(CO)c(C(=O)NCc3cccs3)n2)cc1`, the Potency result was “inactive”.
As to `CC(=O)N1CCc2cc(CNS(=O)(=O)c3cccs3)ccc21`, the Potency result is “inactive”.
Take `COc1ccc(NC(=O)c2nc(S(=O)(=O)Cc3ccc(C)cc3)ncc2Cl)cc1`: the Potency is 2.61 µM (active).
Take `Cc1ccccc1OCC(O)Cn1c(=N)n(CCN2CCCCC2)c2ccccc21` (centres undefined): the Potency was 5.85 µM (active).
In the case of `CCN(C(=O)CN1C(=O)c2ccccc2Sc2ccc(C(=O)OC)cc21)c1cccc(C)c1`, the Potency result was “inactive”.
